Test results reported in PubChem BioAssay AID2284142 (EPA ToxCast).
The source made the active and inactive calls. Rule for the calls: active = hit-call score of the fitted dose curve at least 0.9, where 1 is the maximum; inactive = score below 0.9.

Target: human Adenosine Receptor A1 Agonism, ADORA1 (gene 134) (UniProt P30542)
Assay: ERF_FR_GPCR_hADORA1: Eurofins (ERF) G Protein-Coupled Receptor (GPCR) Radioligand Binding LeadHunter Assay for human Adenosine Receptor A1 Agonism
Protocol: ERF_FR_GPCR_hADORA1 is a biochemical, single-readout assay that uses extracted gene-proteins in a cell-free assay. Measurements were taken 1 hour after chemical dosing in a 96-well plate. See A1 Human Adenosine GPCR Binding (Agonist Radioligand) Assay, Cerep.ERF_FR_GPCR_hADORA1 is an assay component calculated from the ERF_FR_GPCR_hADORA1 assay. It is designed to measure radioligand binding using a type of binding reporter as detected by scintillation counting with radiometry technology.Data from the assay component ERF_FR_GPCR_hADORA1 was analyzed at the assay endpoint, ERF_FR_GPCR_hADORA1, in the positive analysis fitting direction relative to DMSO as the negative control and baseline of activity. Using a type of binding reporter, […] activity can be used to understand changes in binding as they relate to gene ADORA1. To generalize the intended target to other relatable targets, this assay endpoint is annotated to the gpcr intended target family, where the subfamily is adenosine.
2) Dose Response: 90 ul of 10 mM stock -OR- 1 mg (pre-weighed) for a top concentration at 10 uM.

Sequence of human Adenosine Receptor A1 Agonism, ADORA1 (gene 134) (P30542 whole entry, looked up): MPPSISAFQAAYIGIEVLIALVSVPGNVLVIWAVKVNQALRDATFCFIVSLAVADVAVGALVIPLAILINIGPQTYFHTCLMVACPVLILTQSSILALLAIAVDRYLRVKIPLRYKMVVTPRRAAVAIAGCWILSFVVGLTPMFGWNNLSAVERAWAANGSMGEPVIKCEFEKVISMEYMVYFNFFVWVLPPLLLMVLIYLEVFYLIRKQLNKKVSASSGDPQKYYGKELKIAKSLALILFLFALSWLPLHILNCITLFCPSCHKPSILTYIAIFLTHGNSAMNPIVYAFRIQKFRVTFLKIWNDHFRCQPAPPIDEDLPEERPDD

Row | Structure (SMILES) | AC50
1 | O=C(/C=C/c1ccc(O)cc1)CC(=O)/C=C/c1ccc(O)cc1 | 1920 nM (active)
